High-throughput results: PubChem BioAssay, several laboratories
This is a sample that favours compounds with a hit; in the whole collection about 1% have one here.
LANA-H2B inh – blocks KSHV LANA binding to histone H2A/H2B. cell-free LANA-H2A/H2B peptide, fluorescence polarization. 320,000 compounds, 0.6% hits. Q9QR71. AID 2629. inhibition, % (test concentration not listed); in the data active = inhibition mostly above about 10%, no sharp cut-off; inactive = mostly below about 6.7%
RTF Ca sens inh – cardiac RTF calcium desensitization | inhibition, % at 7.15 µM | P19429+P45379 | 340,000 compounds, 0.12% hits | IANBD-labeled cardiac RTF, Ca2+ fluorescence;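 active = inhibition above the mean inhibition of all tested compounds plus 3 SD, cut at about 17% in these data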;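 note: assay run at fixed EC70 calcium of 1.6 mM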
Keap1 Nrf2 FP – Keap1-Nrf2 (human) interaction inhibition | Keap1 Kelch-Nrf2 peptide fluorescence polarization, 1536-well | AID 504523 | Q14145 | 340,000 compounds, 0.15% hits | inhibition, % at 9.4 µM; in the data active = inhibition above about 12%;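 note: human Keap1 Kelch domain with fluorescein labeled Nrf2 9mer peptide probe; 0% = neutral control wells and 100% = peptide positive control; higher means more block of Keap1 binding to Nrf2 peptide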
Target sequence (Q14145 whole entry, looked up, the tested form may be a part): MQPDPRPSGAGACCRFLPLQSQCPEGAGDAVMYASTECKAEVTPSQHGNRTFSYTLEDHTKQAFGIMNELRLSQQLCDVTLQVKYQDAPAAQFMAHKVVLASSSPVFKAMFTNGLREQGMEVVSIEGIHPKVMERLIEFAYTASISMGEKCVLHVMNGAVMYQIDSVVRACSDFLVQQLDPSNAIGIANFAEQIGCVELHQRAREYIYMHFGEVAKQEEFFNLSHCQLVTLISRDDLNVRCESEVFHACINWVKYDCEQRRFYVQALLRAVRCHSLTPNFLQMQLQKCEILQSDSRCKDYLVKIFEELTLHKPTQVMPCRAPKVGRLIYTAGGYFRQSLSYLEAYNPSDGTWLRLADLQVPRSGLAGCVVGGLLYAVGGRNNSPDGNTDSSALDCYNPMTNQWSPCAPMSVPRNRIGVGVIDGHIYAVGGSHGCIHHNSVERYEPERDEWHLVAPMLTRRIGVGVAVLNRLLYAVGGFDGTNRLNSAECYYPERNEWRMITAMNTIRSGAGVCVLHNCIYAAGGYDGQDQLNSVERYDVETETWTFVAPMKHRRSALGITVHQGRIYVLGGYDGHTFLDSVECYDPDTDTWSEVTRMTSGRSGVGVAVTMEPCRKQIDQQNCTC
RTF Ca sens act – cardiac RTF calcium sensitization | P19429+P45379 | IANBD-labeled TnC RTF fluorescence at EC20 calcium; 0% EC20 calcium, 100% full calcium | activation, % at 7.2 µM | 340,000 compounds, 0.24% hits | AID 493008;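 active = activation above the mean over all tested compounds plus 3 SD, cut at about 30% in these data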;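 note: rise in fluorescence read as greater calcium sensitivity of cardiac thin filaments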
C-LANA FP – inhibitors of KSHV LANA C-terminal domain DNA binding | MBP-C-LANA/FAM-LBS DNA binding, fluorescence polarization | inhibition, % at 9 µM | 340,000 compounds, 0.078% hits | AID 504423;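 active = highest replicate inhibition at or above 60% at 9 µM, even if other replicates fall short; inactive = all replicates below 60% inhibition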;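 note: 0% = neutral control wells and 100% = 4 µM acridine orange control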
Numbers without * were called inactive.

What do the screens show for `CC1CCN(Cc2c(O)ccc3c2O/C(=C\c2ccco2)C3=O)CC1`?
LANA-H2B inh: 2; RTF Ca sens inh: -8; Keap1 Nrf2 FP: -4; RTF Ca sens act: 11; C-LANA FP: 55

How did CCc1ccc(C(=O)OCC(=O)c2c(N)n(CC(C)C)c(=O)n(C)c2=O)cc1 do in these assays?
LANA-H2B inh: -1; RTF Ca sens inh: -6; Keap1 Nrf2 FP: 4; RTF Ca sens act: 1; C-LANA FP: 0

How did O=C(COc1ccccc1)Nc1nccs1 do in these assays?
LANA-H2B inh: 28*; RTF Ca sens inh: 5; Keap1 Nrf2 FP: -4; RTF Ca sens act: 2; C-LANA FP: 0

What do the screens show for `N#Cc1cc(Oc2ccc3ccccc3c2)c(-n2nnc3ccccc32)cc1C#N`?
LANA-H2B inh: -9; RTF Ca sens inh: -4; Keap1 Nrf2 FP: -3; RTF Ca sens act: 3; C-LANA FP: 2

How did CN(C)c1ccc(/C=C2\SC(N3CCCCC3)=NC2=O)cc1 do in these assays?
LANA-H2B inh: -7; RTF Ca sens inh: -75; Keap1 Nrf2 FP: -5; RTF Ca sens act: 40*; C-LANA FP: 1

Results for CCOC(=O)C1CCN(C(=O)Cn2cnc3sc(C)c(S(=O)(=O)N4CCC(C)CC4)c3c2=O)CC1 ?
LANA-H2B inh: -7; RTF Ca sens inh: -6; Keap1 Nrf2 FP: -6; RTF Ca sens act: -6; C-LANA FP: -1

What do the screens show for `Cc1nc(-c2ccc(F)cc2)c(CC(=O)NCC(=O)Nc2ccc(F)c(F)c2)s1`?
LANA-H2B inh: 0; RTF Ca sens inh: 0; Keap1 Nrf2 FP: 6; RTF Ca sens act: 0; C-LANA FP: -2

How did O=C(CSc1nc2ccccc2c(=O)n1-c1ccccc1F)NC1CCS(=O)(=O)C1 (stereo not given) do in these assays?
LANA-H2B inh: 124*; RTF Ca sens inh: -6; Keap1 Nrf2 FP: 1; RTF Ca sens act: -6; C-LANA FP: -1

Results for c1ccc(Nc2nc(-c3ccccc3)ns2)cc1 ?
LANA-H2B inh: 4; RTF Ca sens inh: -1; Keap1 Nrf2 FP: -4; RTF Ca sens act: -1; C-LANA FP: 0

What do the screens show for `CN1CCS/C1=C/C=C1\SC(=S)N(CC(=O)O)C1=O`?
LANA-H2B inh: -149; RTF Ca sens inh: -431; Keap1 Nrf2 FP: -421; RTF Ca sens act: 249*; C-LANA FP: -101

What do the screens show for `CCOC(=O)C1C(=O)C=C(C)C(C(=O)OCC)C1c1cccc([N+](=O)[O-])c1` (stereo not given)?
LANA-H2B inh: 27*; RTF Ca sens inh: -10; Keap1 Nrf2 FP: -6; RTF Ca sens act: 2; C-LANA FP: 2

What do the screens show for `Cc1cc(C)c(NC(=O)C2CCCO2)c(C)c1NC(=O)C1CCCO1` (stereo not given)?
LANA-H2B inh: 0; RTF Ca sens inh: 2; Keap1 Nrf2 FP: -4; RTF Ca sens act: -4; C-LANA FP: 0

How did CCN(CC)S(=O)(=O)c1ccc(N2CCOCC2)c(NC(=O)COc2ccc(OC)cc2)c1 do in these assays?
LANA-H2B inh: active; RTF Ca sens inh: 1; Keap1 Nrf2 FP: -5; RTF Ca sens act: -5; C-LANA FP: 0

Results for CN(C)S(=O)(=O)c1cccc(N=C2NN=C(c3ccccc3)CS2)c1 ?
LANA-H2B inh: 44*

What do the screens show for `Cc1ccc(-c2noc(C3CCCN(C(=O)c4cccc(F)c4)C3)n2)cc1` (stereo not given)?
LANA-H2B inh: 16*; RTF Ca sens inh: 0; Keap1 Nrf2 FP: -7; RTF Ca sens act: 6; C-LANA FP: 1

Results for COC(=O)Cn1c(C)c(/C=C/c2cc[n+](C)cc2)c2ccccc21 ?
LANA-H2B inh: -253; RTF Ca sens inh: -80; Keap1 Nrf2 FP: -86; RTF Ca sens act: 64*; C-LANA FP: -29

How did C=CCn1c(C)c(/C=C/c2cc[n+](C)cc2)c2ccccc21 do in these assays?
LANA-H2B inh: -220; RTF Ca sens inh: -149; Keap1 Nrf2 FP: -171; RTF Ca sens act: 114*; C-LANA FP: -50

How did COc1cc(CN(C)Cc2cccc3ccccc23)cc([N+](=O)[O-])c1O do in these assays?
LANA-H2B inh: -2; RTF Ca sens inh: -5; Keap1 Nrf2 FP: 2; RTF Ca sens act: -4; C-LANA FP: 0

Results for CCCCCn1nc(C(=O)N2CCc3ccccc32)c2ccccc2c1=O ?
LANA-H2B inh: 0; RTF Ca sens inh: -4; Keap1 Nrf2 FP: 0; RTF Ca sens act: -2; C-LANA FP: -1

Results for C[C@H](NC(=O)c1ccccc1Cl)C(=O)OCc1cn2cc(Cl)ccc2n1 ?
LANA-H2B inh: 15*; RTF Ca sens inh: 9; Keap1 Nrf2 FP: 2; RTF Ca sens act: 2; C-LANA FP: 0

What do the screens show for `NS(=O)(=O)c1cc(C(=O)Nc2ccc3c(c2)CCC3)ccc1Cl`?
LANA-H2B inh: 4; RTF Ca sens inh: 10; Keap1 Nrf2 FP: 1; RTF Ca sens act: -1; C-LANA FP: 1

How did C[N+]1(C)CCC(=C(c2ccccc2)c2ccccc2)CC1 do in these assays?
LANA-H2B inh: 15*; RTF Ca sens inh: 10; Keap1 Nrf2 FP: 0; RTF Ca sens act: -2; C-LANA FP: 0

What do the screens show for `CC(=O)Nc1ccc2nc(NC(=O)c3cccs3)sc2c1`?
LANA-H2B inh: 4; RTF Ca sens inh: -7; Keap1 Nrf2 FP: -3; RTF Ca sens act: 3; C-LANA FP: -1

How did CCn1cc(/C=C/c2cc[n+](C)cc2)c2ccccc21 do in these assays?
LANA-H2B inh: -210; RTF Ca sens inh: -427; Keap1 Nrf2 FP: -186; RTF Ca sens act: 371*; C-LANA FP: -22

How did CNC(=O)c1ccc(NC(=O)CC23CC4CC(CC(C4)C2)C3)cc1 do in these assays?
LANA-H2B inh: -1; RTF Ca sens inh: -9; Keap1 Nrf2 FP: -2; RTF Ca sens act: -7; C-LANA FP: 0

Results for CCN(CC)S(=O)(=O)c1cccc(C(=O)OCc2cc(=O)n3nc(C)sc3n2)c1 ?
LANA-H2B inh: 1; RTF Ca sens inh: -6; Keap1 Nrf2 FP: 4; RTF Ca sens act: 6; C-LANA FP: 0

How did COc1ccc(NC(=O)c2ccc(NC(=O)CN3CCN(c4ccccc4)CC3)cc2)cc1 do in these assays?
LANA-H2B inh: -3; RTF Ca sens inh: -4; Keap1 Nrf2 FP: 3; RTF Ca sens act: 6; C-LANA FP: 2

What do the screens show for `CC(C)NC(=O)/C(C#N)=C\c1ccc(N(C)C)o1`?
LANA-H2B inh: -25; RTF Ca sens inh: -86; Keap1 Nrf2 FP: -119; RTF Ca sens act: 64*; C-LANA FP: -39

How did O=C(NCc1ccc(OC(F)(F)F)cc1)c1cccc2c1C(=O)c1ccc(N3CCCC3)cc1S2(=O)=O do in these assays?
LANA-H2B inh: 2; RTF Ca sens inh: -18; Keap1 Nrf2 FP: 0; RTF Ca sens act: -6; C-LANA FP: -1

How did CCN(CC)S(=O)(=O)c1ccc(/C=C/C(=O)OCC(=O)Nc2ccc(S(N)(=O)=O)cc2)cc1 do in these assays?
LANA-H2B inh: -4; RTF Ca sens inh: 14; Keap1 Nrf2 FP: 1; RTF Ca sens act: -6; C-LANA FP: -1

Results for Cc1cc([N+](=O)[O-])nn1CC(=O)NC1CCCCC1 ?
LANA-H2B inh: 19*; RTF Ca sens inh: 2; Keap1 Nrf2 FP: 4; RTF Ca sens act: 6; C-LANA FP: 0
